# Most compounds without a hit are left out; they make up all but 4.4% or so of the library.
# D1 antagonist: human D1 dopamine receptor antagonism | P21728 | HEK293 TREx D1 cells, calcium flux, dopamine EC80; hits give low values | activity change, negative = inhibition, % at 10 µM | 3.2% of 360,000 active | AID 504652; in the data active means activity change below about -30%; further: on the % scale 0 is the no-effect control and ±100 the full control effect
#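 Tetracycline-induced HEK293 T-REx cells with force-coupled D1 receptor were loaded with a no-wash calcium dye. Compound was added after a 10 s baseline and read kinetically for 180 s; EC80 dopamine was then added and calcium flux followed another 180 s.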
# TRHR ag: agonists of human TRH receptor. 0.18% of 360,000 active. P34981. AID 493084. TRHR cells, calcium flux fluo-8, FDSS agonist mode. activation, % at 2 µM; further: 0% is about no effect
# Target sequence (P34981 whole entry, looked up): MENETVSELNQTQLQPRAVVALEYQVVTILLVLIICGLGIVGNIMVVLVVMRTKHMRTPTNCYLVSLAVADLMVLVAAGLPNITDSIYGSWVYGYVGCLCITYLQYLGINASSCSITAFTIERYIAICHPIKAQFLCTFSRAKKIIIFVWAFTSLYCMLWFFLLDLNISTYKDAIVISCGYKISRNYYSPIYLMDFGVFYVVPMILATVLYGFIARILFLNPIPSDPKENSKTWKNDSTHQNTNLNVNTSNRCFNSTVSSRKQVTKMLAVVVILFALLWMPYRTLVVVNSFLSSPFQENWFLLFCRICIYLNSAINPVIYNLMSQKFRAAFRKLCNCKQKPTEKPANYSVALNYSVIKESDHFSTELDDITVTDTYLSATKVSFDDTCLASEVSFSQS
#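 Agonist-mode FDSS calcium read (Ex 480/Em 530, 1 s cycles) in 1536-well TRHR cells with fluo-8 dye, after 10-cycle baseline and 23 nL compound addition; TRH at EC20 (10 nM final) added afterwards for the enhancer phase.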
# D1 ag: activates the human D1 dopamine receptor; activation, % at 2 µM; P21728; 1% of 360,000 active; HEK293 T-REx D1 cells, calcium flux, agonist mode; further: 0% is about no effect
#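 Agonism was scored from calcium flux recorded over 180 s (1 read/s) after pintool compound addition, following a 10-cycle baseline. Cells were inducible force-coupled HEK293 TREx D1, plated overnight at 30 C and loaded with no-wash calcium dye.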
# USP1-UAF1 inh: inhibitors of human USP1/UAF1 deubiquitinase. O94782. recombinant USP1/UAF1, Ub-Rhodamine cleavage fluorescence. Potency, µM (top dose mostly 57.1 µM), for inactives: at the highest dose activity change, negative = inhibition, hits mostly inhibitors. 0.23% of 390,000 active; active means well fitted inhibition curve with a large enough effect; inconclusive means small, poorly fitted or top-dose-only effect; inactive means no such curve, though single readings can be large or run the other way; further: potency means the concentration at half of the fitted maximal effect; on the % scale 0 is the no-effect control and ±100 the full control effect; nearly all actives have a fitted effect of over 60% in size
#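 USP1/UAF1 complex (1 nM) preincubated 15 min at room temperature with compound, then Ub-Rho substrate (150 nM final) added. Kinetic fluorescence at 480/540 nm over 6 reads at 60 s intervals; 50 mM HEPES pH 7.8, 0.5 mM EDTA, 0.1 mg/ml BSA, 1 mM TCEP, 0.01% Tween-20.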
# TRHR PAM: allosterically enhances the human TRH receptor; enhancement, % at 2 µM; TRHR cells, fluo-8 calcium fluorescence, EC20 TRH enhancement; P34981; 0.66% of 360,000 active; in the data active means enhancement above about 30%; further: 0% is about no effect
#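 Enhancer read-out: after compound pinning and an initial kinetic agonist-mode read, an EC20 of TRH (10 nM final) was injected and fluo-8 calcium signal (Ex 480/Em 530) followed at 1 s/cycle for 100 cycles in TRHR-expressing cells.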
# D1 potentiator: enhances dopamine response at the human D1 receptor | HEK293 TREx D1 cells, calcium flux, dopamine EC20 potentiation | potentiation, % at 10 µM | 0.036% of 360,000 active | AID 504651; in the data active means potentiation above about 30%; further: 0% is about no effect
# * = called active by the depositor; ? = inconclusive; / = not tested or not shown; [ ] = another dose, or the depositor's remark. Unless noted, no stated cut-off is given here; in the data, active means activation above about 30%; inactive means the rest.
SMILES,D1 antagonist,TRHR ag,D1 ag,USP1-UAF1 inh,TRHR PAM,D1 potentiator
CC(C)c1ccc(S(=O)(=O)c2nnn3c2nc(N2CCCCC2)c2sccc23)cc1,19,0,2,?,2,-3
CCNC(=S)Nc1cccc(NC(=O)c2ccccc2O)c1,-36*,0,1,-12%,-9,-3
O=C(CCc1nc2ccccc2c(=O)[nH]1)OCc1cccc(C(F)(F)F)c1,-11,0,0,-17%,0,-3
O=C(OCc1cc(=O)n2nc(-c3cccs3)sc2n1)c1cccc(F)c1,1,0,4,-23%,-4,-5
Cc1csc2nc(CNS(=O)(=O)c3ccc4c(c3)CCCC4)cn12,-60*,-1,10,-17%,7,-17
CCCc1nnc(NC(=O)c2cc(=O)c3ccccc3o2)s1,-15,0,0,-6%,0,0
CN(C)CC/C=C1\c2ccccc2COc2ccccc21,-79*,1,14,-16%,-2,-5
COc1ccccc1N1CCN(C(=O)Cn2ncc3c(=O)oc4ccccc4c32)CC1,10,0,-1,-27%,1,3
Cc1cccc(CNC(=O)Cc2csc3ccccc23)c1,-9,-1,-3,-14%,15,-4
O=C(Cc1ccccc1)N(Cc1cccnc1)c1nc2c(F)cc(F)cc2s1,/,0,4,-26%,0,-2
O=C(COC(=O)c1ccc(Cl)cc1)NC1CCCCCC1,-18,-1,5,-16%,10,/
CC(=O)c1c(C(=O)O)[nH]c(C(=O)O)c1C,-2,1,-3,-17%,1,-2
CC/C(=N\NC(=O)c1csc(C)c1C)c1cccs1,0,0,0,-4%,8,-1
O=C1NC(c2ccc(Br)cc2)Nc2ccccc21 (centres undefined),-32*,0,-2,-17%,0,-4
COc1ccc(CNC(=O)CN(C2CCCCC2)S(C)(=O)=O)cc1,-32*,0,2,-18%,4,-9
CCc1ccc(S(=O)(=O)NCCc2csc(C)n2)s1,-37*,0,1,?,-4,-1
COc1ccc(C(=O)CC(=O)C(=O)Nc2c(C)cccc2C)cc1,-9,-1,1,-8%,-3,-11
C[C@@H](CN1CCC(Cc2ccccc2)CC1)[C@@H](O)c1ccc(O)cc1,-33*,1,7,-17%,-2,-6
Nc1nonc1C(=O)NCCNCc1ccccc1OCc1ccc(F)cc1,-29,0,30*,-11%,2,-11
Cc1cccc(N2CCN(C(=O)Cn3ncc4c([nH]c5ccccc54)c3=O)CC2C)c1 (centres undefined),2,1,0,-11%,8,1
Cc1cc(C)n(C(=O)CCCC(=O)n2nc(C)cc2C)n1,-32*,0,2,-4%,-5,-10
CCOc1ccc(NC(=O)CN(C)CC(=O)Nc2cc(Cl)ccc2C#N)cc1OCC,-2,-1,0,-3%,-4,6
O=C(COc1ccc(Oc2ccccc2)cc1)NC1CCS(=O)(=O)C1 (centres undefined),/,/,/,-14%,/,/
N#CC1(NC(=O)COC(=O)/C=C/c2ccc3ccccc3n2)CCCCC1,-50*,-1,5,-22%,-1,-13
CCCN1C(=O)/C(=C/c2c(NCCCOCC)nc3c(C)cccn3c2=O)SC1=S,12,-1,0,-13%,11,6
SMILES,D1 antagonist,TRHR ag,D1 ag,USP1-UAF1 inh,TRHR PAM,D1 potentiator
Nc1ccc(-c2c3ccc(=O)cc-3oc3cc(O)ccc23)c(C(=O)O)c1,0,-1,355*,28µM*,19,1
CC(C)Cn1c(N)c(C(=O)COC(=O)c2ccc3c(c2)OCCO3)c(=O)n(C)c1=O,-2,1,5,-16%,5,0
COc1cc(CN2CCc3nc(N4CCN(c5ccccn5)CC4)ncc3C2)cc(OC)c1OC,-31*,0,8,-18%,-1,0
O=S(=O)(Nc1cccnc1)c1ccc(Cl)c(C(F)(F)F)c1,-38*,0,1,-4%,-1,-7
Cc1ccn2c(CNCCn3nc(C)cc3C)c(C(=O)N3CCCCCC3)nc2c1,-8,0,1,-20%,12,-7
CCOC(=O)C(NCCc1ccccc1F)(NC(=O)CC)C(F)(F)F (centres undefined),-11,-4,3,-3%,34*,2
COc1cccc(NC(=O)Cn2cc(C(=O)c3ccco3)c3ccccc32)c1,-4,0,4,?,1,-1
COC(=O)c1cccc(NC(=O)Nc2ccc(Cl)cc2Cl)c1,-43*,2,16,-20%,1,-3
OCCNc1nc(-c2ccccc2)nc2ccccc12,-35*,1,4,-17%,-1,-8
Cc1ccc(C)c(CNC(=O)c2sc3ncnc(N(C)C4CCCCC4)c3c2C)c1,-5,0,2,-3%,-3,-1
CCOc1ccc(CCNC(=O)Cn2ccc3cc(S(=O)(=O)N4CCCCCC4)ccc32)cc1,9,0,6,-20%,-3,-3
Cc1ccc(S(=O)(=O)Nc2ncnc3ccccc23)cc1,7,1,1,2%,31*,0
CCCN(C(=O)c1cc2c(Cl)nc3ccccc3c2s1)c1cccc(C)c1,11,1,2,?,40*,-1
COc1cc(OC)c(OC)cc1CNCCSc1nnnn1-c1ccccc1,-15,-1,7,?,-3,-1
CCOC(=O)c1ccc(-n2c(CN3CCN(CCO)CC3)nc3ccc([N+](=O)[O-])cc3c2=O)cc1,-2,0,13,-18%,37*,0
CCc1ccccc1NC(=O)CCCn1c(=O)c2cccn2c2ccccc21,7,-1,5,-10%,4,-5
CCOC(=O)CCCCN(Cc1ccccc1F)S(=O)(=O)c1ccc(F)c(C(=O)Nc2cc(Cl)cc(Cl)c2)c1,24,5,32*,-18%,0,4
O=C(CCC1CCCN(C(=O)c2ccc3c(c2)OCO3)C1)NCc1ccc(F)c(F)c1 (centres undefined),-30*,-1,1,-8%,-3,-4
COc1cccc(CN(C)C(=O)c2cccc(S(=O)(=O)N3CCN(c4ccccc4)CC3)c2)c1,/,/,/,-10%,/,/
Cc1ccc(Cl)cc1NC(=O)Nc1cccs1,-63*,1,24,-5%,-3,-9
O=C(NCc1ccccn1)c1ccc2c(=O)n(CCc3ccccc3)c(=O)[nH]c2c1,-54*,0,9,-22%,-5,-10
